9 molecules from PubChem BioAssay (Tox21) can be followed below.

Values without a mark were called inactive. Active and inactive are the calls of the source. Unless noted, calls come from the whole dose curve; as a rule, active = well fitted curve in the direction sought with a large enough effect in the repeat runs; inconclusive = weak or mixed curves; inactive = no such curve, though single readings can be large; an effect the other way counts as inactive or inconclusive.

Assay [1] in a line: qHTS assay for small molecules that induce genotoxicity in human embryonic kidney cells expressing luciferase-tagged ATAD5 (AID 651632). Note: nearly all actives have a fitted effect of over 15% in size. Put shortly:
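HEK293T cells carrying luciferase-tagged ATAD5 were given compound or DMSO vehicle and incubated 16 hr at 37C, 5% CO2. Luciferase activity was read after 30 min at room temperature with Amplite; a rise signals genotoxic stress.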

Assay [2] is described as follows: qHTS assay for small molecule disruptors of the mitochondrial membrane potential - cell viability (AID 720634; calls by dose curve; note: nearly all actives have a fitted effect of over 20% in size; note: potency is the fitted concentration of half-maximal effect). Put shortly: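 HepG2 cells, 2,000 per well, attached overnight, then treated 1 hr at 37 C, 5% CO2. Viability read as ATP by CellTiter-Glo luminescence after 30 min at room temperature. Read in the same wells as the m-MPI membrane-potential dye assay.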

A short description of assay [3]: qHTS assay to test for compound auto fluorescence at 590 nm (red) in HepG2 cells (AID 720674). Put shortly:
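We screened compounds on adherent HepG2 cells, incubating them for an hour at 37 C in 5% CO2 before reading emission at 590 nm under 540 nm excitation; values reflect equivalence to Rose Bengal sodium fluorescence.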

Assay [4] can be described thus: qHTS assay to test for compound auto fluorescence at 535 nm (green) in HepG2 cells (AID 720675).
Assay [5] in a line: qHTS assay to test for compound auto fluorescence at 460 nm (blue) in HEK293 cells (AID 720678). Put shortly:
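Triamterene serves as the blue fluorophore standard. Compound signal at 405/460 nm is read in HEK293 wells (2,000 cells, 10% dialyzed FBS) after overnight treatment at 37C.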

Assay [6] can be described thus: qHTS assay to test for compound auto fluorescence at 590 nm (red) in HEK293 cells (AID 720679). In outline:
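We plated HEK293 cells in 10% dialyzed FBS medium, let them adhere for 4-5 hr, then added 23 nL compound. Overnight at 37C and 5% CO2 preceded fluorescence measurement at 540/590nm.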

Assay [7] in a line: qHTS assay to test for compound auto fluorescence at 535 nm (green) in HEK293 cells (AID 720680).
The nature of assay [8]: qHTS assay to test for compound auto fluorescence at 460 nm (blue) in HEK293 cell free culture (AID 720681). Put shortly: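 Blue fluorescence (Ex 405/Em 460 nm, triamterene-equivalent) was read immediately after pin transfer of compound or DMSO into medium (DMEM, 10% FBS) without cells.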
Assay [9] is described as follows: qHTS assay to test for compound auto fluorescence at 535 nm (green) in HEK293 cell free culture (AID 720682). Put shortly:
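Measurement is a direct plate read of green fluorescence (485 nm in, 535 nm out) after compound addition to serum-supplemented DMEM lacking cells, with fluorescein used to express intensities.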

The nature of assay [10]: qHTS assay to test for compound auto fluorescence at 590 nm (red) in HEK293 cell free culture (AID 720683). In outline:
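Red-channel autofluorescence of compounds in culture medium (DMEM, 10% FBS), no cells, measured at 540/590 nm. Rose Bengal sodium is the reference fluorophore for equivalence.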

Assay [11] is described as follows: qHTS assay to test for compound auto fluorescence at 590 nm (red) in HepG2 cell free culture (AID 720684). In outline: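 Steps: dispense MEM/10% FBS medium, no cells; pin compound or DMSO vehicle; read red channel, Ex/Em 540/590 nm. Output given as Rose Bengal sodium equivalents.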
Assay [12] can be described thus: qHTS assay to test for compound auto fluorescence at 460 nm (blue) in HepG2 cell free culture (AID 720685). In outline:
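Compound (23 nL) or DMSO pinned into cell-free MEM with 10% FBS; blue fluorescence read at 405/460 nm excitation/emission, expressed as auto-fluorescence equivalency to triamterene.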

A short description of assay [13]: qHTS assay to test for compound auto fluorescence at 535 nm (green) in HepG2 cell free culture (AID 720686).
Assay [14] in a line: qHTS assay to test for compound auto fluorescence at 460 nm (blue) in HepG2 cells (AID 720687). Put shortly:
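Blue-channel autofluorescence (Ex/Em 405/460 nm, triamterene-equivalent) was measured after 1 hr compound exposure at 37 C, 5% CO2. Cells were HepG2, plated overnight at 37 C in MEM plus 10% FBS.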

In assay [15] the target is Glucocorticoid receptor (Homo sapiens) (UniProt P04150). The assay can be described thus: qHTS assay to identify small molecule agonists of the glucocorticoid receptor (GR) signaling pathway (AID 720691; active = well fitted activation curve with a large enough effect in the signal ratio in the repeat runs, not every such curve was filed as active; inconclusive = weak or mixed curves, or effect the other way; inactive = no such curve, though single readings can be large or run the other way; the % refers to the signal ratio; note: potency is the fitted concentration of half-maximal effect). As to conditions: GR-bla HeLa, beta-lactamase reporter ratio, 18 h; activation: at 62.4 µM (top of the series) unless noted. Put shortly:
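GR-bla HeLa cells carrying a GRE-driven beta-lactamase reporter, exposed to compounds for 18 h at 37 C. Reporter activation read as fluorescence after 2 h with LiveBLAzer B/G FRET substrate at room temperature.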

The nature of assay [16]: qHTS assay for small molecules that induce genotoxicity in human embryonic kidney cells expressing luciferase-tagged ATAD5 - cell viability (AID 651634; calls by dose curve; note: nearly all actives have a fitted effect of over 25% in size; note: potency is the fitted concentration of half-maximal effect). Put shortly: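 HEK293T cells carrying luciferase-tagged ATAD5, 2,000 cells/well, exposed to compound for 15.5 hr at 37C. Viability read as live-cell protease activity by CellTiter-Fluor fluorescence after 30 min at 37C.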

Assay [17] is described as follows: qHTS assay for small molecule disruptors of the mitochondrial membrane potential (AID 720635). Note: potency is the fitted concentration of half-maximal effect. Put shortly: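 Mitochondrial membrane potential tracked with Mito-MPS dye, red aggregates (ex 540/em 590 nm) against green monomers (ex 490/em 535 nm). Compound treatment 1 hr at 37C, dye 30 min in HepG2.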
Assay [18] is described as follows: qHTS assay for small molecule agonists of the p53 signaling pathway - cell viability (AID 651633; calls by dose curve;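 note: p53RE-bla HCT reporter cells with a stable beta-lactamase p53 reporter; nearly all actives have a fitted effect of over 30% in size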). In outline: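 Viability counter-read: CellTiter-Glo luminescence (30 min, room temperature) in the same p53RE-bla plates. These plates had been exposed to compounds for 16 h at 37 C.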
% is set by controls: 0 for no effect and ±100 for the full control effect.

Chain of Glucocorticoid receptor (Homo sapiens) (P04150 whole entry, looked up): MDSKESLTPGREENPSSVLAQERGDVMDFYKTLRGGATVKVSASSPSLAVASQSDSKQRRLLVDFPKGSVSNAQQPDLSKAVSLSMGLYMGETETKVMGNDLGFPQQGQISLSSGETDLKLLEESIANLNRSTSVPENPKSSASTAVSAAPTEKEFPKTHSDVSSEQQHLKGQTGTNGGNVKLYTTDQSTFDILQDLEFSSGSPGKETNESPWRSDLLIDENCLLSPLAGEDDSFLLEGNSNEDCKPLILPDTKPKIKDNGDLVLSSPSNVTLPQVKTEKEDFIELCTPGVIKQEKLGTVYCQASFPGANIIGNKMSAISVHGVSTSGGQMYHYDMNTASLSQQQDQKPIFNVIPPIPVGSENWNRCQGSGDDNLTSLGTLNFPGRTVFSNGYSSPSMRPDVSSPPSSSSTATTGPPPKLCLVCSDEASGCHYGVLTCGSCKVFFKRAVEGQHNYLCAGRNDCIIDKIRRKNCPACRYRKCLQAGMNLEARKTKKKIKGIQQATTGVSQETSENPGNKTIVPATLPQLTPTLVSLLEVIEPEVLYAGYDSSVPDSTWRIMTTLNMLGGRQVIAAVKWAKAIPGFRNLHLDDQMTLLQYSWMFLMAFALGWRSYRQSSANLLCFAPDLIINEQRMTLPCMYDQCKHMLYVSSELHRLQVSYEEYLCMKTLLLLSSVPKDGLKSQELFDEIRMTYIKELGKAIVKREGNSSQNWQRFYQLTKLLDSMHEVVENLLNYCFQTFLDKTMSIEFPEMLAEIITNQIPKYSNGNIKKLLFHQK

As to `C#Cc1cccc(Nc2ncnc3cc(OCCOC)c(OCCOC)cc23)c1`, the Potency entry in assay [1], in [2], in assay [3], in [4], in assay [6] and in assay [10] was “inactive” in each case. Further, the Potency entry in [11] and in assay [13] was “inactive” throughout. Besides, the call in [5], in assay [7], in assay [8], in assay [9], in assay [12] and in assay [14] was inactive. For the same molecule, the Potency in [15] was 26.8 µM [inconclusive] (active).
Turning to `CCCCCCCCCCCCN1CCCCCC1=O`, the Potency entry in assay [1], in [3], in assay [4], in assay [10], in assay [11] and in assay [13] was “inactive” each time. Also, the figures for the Potency in [16], in [2] and in assay [17] were 61.1 µM (active), 27.3 µM (active) and 27.3 µM (active), respectively. For the same molecule, the result in assay [5], in assay [7], in assay [8], in assay [9], in [12] and in [14] was inactive.
With `O=C(Nc1ccccc1)c1ccccc1O`, the Potency result in assay [1], in [16], in assay [3], in [4], in assay [6] and in assay [10] was “inactive” throughout. Besides, the Potency entry in assay [11], in assay [13] and in assay [15] was “inactive” in each case. For the same molecule, the Potency in [2] is 27.3 µM (active); in assay [17], 2.43 µM (active). In addition, the outcome in [5], in assay [7], in assay [8], in assay [9] and in assay [14] was inactive.
With `COc1cc2c(cc1OC)C(C(C(=O)N(CCc1ccc(OC)c(OC)c1OC)CCc1ccc(OC)c(OC)c1OC)c1ccccc1)=NCC2` (configuration not stated), the Potency result in assay [1], in assay [2], in assay [3], in [4], in [10] and in [11] was “inactive” in each case. In addition, in [13], the Potency entry was “inactive”. Moreover, the outcome in assay [5], in assay [7], in assay [8], in [9] and in [14] was inactive.
As for `CCN(CC)CCOC(=O)C(Cc1cccc2ccccc12)CC1CCCO1` (configuration not stated), the Potency result in assay [1], in [16] and in assay [2] was “inactive” throughout. Further, the fluorescence, relative to Rose Bengal in [3] was -0.202% [at 18.6 µM]. Besides, the fluorescence, % of fluorescein control is 0.0388% [at 18.6 µM] in assay [4] and 0.0151% [at 18.6 µM] in assay [13]. In addition, the fluorescence, % of triamterene in [5] was 0.0425% [at 18.6 µM]. In addition, the fluorescence, % of fluorescent control was 0.195% [at 18.6 µM] in [6], 0.0375% [at 18.6 µM] in assay [8], -0.0194% [at 18.6 µM] in assay [12] and -0.147% [at 18.6 µM] in [14]. For the same molecule, the fluorescence, % of fluorescein in assay [7] was 0.0124% [at 18.6 µM]. For the same molecule, the activity change in [9] is -0.0273% [at 18.6 µM]. The fluorescence, % of Rose Bengal in assay [11] was 0.633% [at 18.6 µM].
For `O=C(O)c1nc(Cl)c(Cl)c(Cl)c1Cl`, the Potency result in assay [1], in assay [16], in assay [2], in assay [17], in [3] and in assay [4] was “inactive” in each case. In addition, the Potency result in assay [6], in assay [10], in [11], in assay [13] and in assay [15] was “inactive” each time. The result in [5], in [7], in assay [8], in assay [9], in assay [12] and in [14] was inactive.
In the case of `Nc1ncn([C@H]2C[C@H](O)[C@@H](CO)O2)c(=O)n1`, the Potency entry in [18], in [16], in assay [2], in assay [4], in [10] and in [11] was “inactive” in each case. For the same molecule, the Potency entry in assay [13] and in assay [15] was “inactive” each time. For the same molecule, the result in assay [5], in assay [7], in assay [8], in [9] and in [14] was inactive.
With `O=C1CCCCCCCCCCCC(=O)OCCO1`, the Potency entry in assay [1], in [16], in [2], in assay [3], in [4] and in [6] was “inactive” each time. Besides, the Potency result in [10], in assay [11], in assay [13] and in assay [15] was “inactive” each time. Besides, the result in assay [5], in assay [7], in [8], in [9] and in assay [14] was inactive.
With `CCc1c(C(=O)NN2CCCCC2)nn(-c2ccc(Cl)cc2Cl)c1-c1ccc(Br)cc1`, the Potency result in assay [1], in [16], in assay [2], in assay [3], in assay [4] and in assay [6] was “inactive” each time. Besides, the Potency entry in [10] and in assay [11] was “inactive” throughout. In addition, the Potency in [17] was 24.3 µM (active). For the same molecule, the outcome in assay [5], in [7], in [8], in [9], in assay [12] and in assay [14] was inactive.
